Bioassay records: PubChem BioAssay, The Scripps Research Institute Molecular Screening Center
DAX1 inh-1 – DAX1 (NR0B1) inhibitors on StAR promoter, primary screen, cell-based, luminescence, SF-1 (NR5A1), full-length DAX-1; HEK293T StAR-luciferase reporter, SF-1/DAX-1 repression relief; inhibition, % at 6.8 µM; hit rate 1.1% among 370,000;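 active = inhibition above the mean over all tested compounds plus 3 SD, cut at about 3.6% in these data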;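 also: higher inhibition means more luminescence from relief of DAX-1 repression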
DAX1 inh-2 – DAX1 (NR0B1) inhibitors, primary screen, cell-based, HEK293, Gal4-DAX1, luciferase luminescence; inhibition, % at 6.75 µM; HEK293 Gal4-DAX1 luciferase reporter; Nuclear receptor subfamily 0 group B member 1 (Homo sapiens), P51843; hit rate 0.99% among 340,000;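 active = inhibition above the mean over all tested compounds plus 3 SD, cut at about 4.2% in these data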;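 also: inhibition shows as a rise in luminescence from relieved DAX1 repression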
Target sequence (P51843 207-470 limits assumed): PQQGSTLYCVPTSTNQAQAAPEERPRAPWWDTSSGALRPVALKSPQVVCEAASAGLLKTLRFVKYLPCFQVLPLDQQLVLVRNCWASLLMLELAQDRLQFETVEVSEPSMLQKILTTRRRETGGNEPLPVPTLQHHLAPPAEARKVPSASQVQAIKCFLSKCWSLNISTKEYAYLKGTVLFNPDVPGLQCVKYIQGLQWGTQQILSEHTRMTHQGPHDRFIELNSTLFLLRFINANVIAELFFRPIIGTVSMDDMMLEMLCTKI
ssDAF12 agonist – S. stercoralis DAF-12 nuclear receptor activators, primary screen, cell-based, luminescence, HEK293, GRIP1 co-expression, lit1-tk-luc. HEK293 ssDAF-12/GRIP1 lit1-tk-luc reporter; % of 3 µM dafachronic acid response. Nuclear hormone receptor DAF-12 (Strongyloides stercoralis). activation, % at 6.8 µM. hit rate 1% among 370,000;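 active = activation above the mean over all tested compounds plus 3 SD, cut at about 0.9% in these data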
hcDAF-12 act – H. contortus DAF-12 nuclear receptor activators, primary screen, cell-based, luminescence, HEK293, lit1-tk-luc reporter. HEK293 hcDAF-12 lit1-tk-luc reporter; 0% DMSO, 100% Δ7-dafachronic acid. activation, % at 6.8 µM. hit rate 1.4% among 370,000. AID 652067, 2013;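 active = activation above the mean of all tested compounds plus 3 SD, cut at about 5.5% in these data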
Wee1 stabilizer – Wee1 degradation inhibitors, primary screen, cell-based, HeLa, Wee1K328M-luciferase, luminescence; Wee1-like protein kinase (Homo sapiens), P30291; HeLa Luc-Wee1K328M stability; 100% = proteasome inhibitor MG132 effect; reporter increase, % at 5 µM; hit rate 1.2% among 220,000;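 active = activation above the mean of all tested compounds plus 3 SD, set per screening run, cut at about 8.8% in these data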;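 also: cells exposed to compound for 20 h before luminescence read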
hgDAF12 agonist – H. glycines DAF-12 receptor agonists, primary screen, cell-based, luminescence, HEK293, GAL4 fusion, UAS-luciferase; HEK293 GAL4-hgDAF12 UAS-luciferase reporter, agonist luminescence; normalized to butyrate control; activation, % at 6.8 µM; hit rate 1.8% among 370,000;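 active = activation above a cutoff set at the mean of all screened compounds plus 3 SD, cut at about 10% in these data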
A number is an active result; ! = a repeat was not active. A selection: hits, their analogues and other compounds. The true share with any hit is near 4.6%.

O=C(Nc1ccc(CN2CCOCC2)cc1)c1ccco1 was read as DAX1 inh-1 inactive, DAX1 inh-2 inactive, ssDAF12 agonist inactive, hcDAF-12 act 5.6 and hgDAF12 agonist inactive.
COc1ccccc1OCCSc1nc2ccccc2n1CC(=O)O was read as DAX1 inh-1 inactive, DAX1 inh-2 inactive, ssDAF12 agonist inactive, hcDAF-12 act inactive and hgDAF12 agonist inactive.
For O=C(OCc1nc2ccccc2s1)c1ccc(Br)o1 the results were DAX1 inh-1 inactive, DAX1 inh-2 4.6, ssDAF12 agonist inactive, hcDAF-12 act inactive, Wee1 stabilizer inactive and hgDAF12 agonist inactive.
Screening CCCC(C)NC(=O)Cc1ccccc1 (centres undefined) returned DAX1 inh-1 inactive, DAX1 inh-2 inactive, ssDAF12 agonist inactive, hcDAF-12 act inactive, Wee1 stabilizer inactive and hgDAF12 agonist inactive.
O=C(NC1CC1)c1ccc(F)cc1Cl was read as DAX1 inh-1 inactive, DAX1 inh-2 inactive, ssDAF12 agonist 1.0, hcDAF-12 act inactive, Wee1 stabilizer inactive and hgDAF12 agonist inactive.
COCc1nnc(NC(=O)c2ccc(NC(C)=O)cc2)s1 was read as DAX1 inh-1 inactive, DAX1 inh-2 inactive, ssDAF12 agonist inactive, hcDAF-12 act inactive, Wee1 stabilizer inactive and hgDAF12 agonist inactive.
Screening S=C(Nc1ccc2c(c1)OCO2)NC1CCN(Cc2ccccc2)CC1 returned DAX1 inh-1 inactive, DAX1 inh-2 4.7, ssDAF12 agonist inactive, hcDAF-12 act inactive, Wee1 stabilizer inactive and hgDAF12 agonist inactive.
`CNC(=O)c1c(Br)cnn1-c1ccc(C)cc1` gave DAX1 inh-1 3.7, DAX1 inh-2 inactive, ssDAF12 agonist inactive, hcDAF-12 act inactive, Wee1 stabilizer 9.2 and hgDAF12 agonist 12.
O=S(=O)(/C=C/c1ccccc1)Nc1ccc(N2CCOCC2)cc1 was read as DAX1 inh-1 inactive, DAX1 inh-2 inactive, ssDAF12 agonist inactive, hcDAF-12 act inactive, Wee1 stabilizer 10 and hgDAF12 agonist inactive.
`CC(=O)Nc1ccc(S(=O)(=O)N(C)CC(=O)OCCOc2cccc(C)c2)cc1` gave DAX1 inh-1 inactive, DAX1 inh-2 inactive, ssDAF12 agonist inactive, hcDAF-12 act inactive and hgDAF12 agonist inactive.
O=C(CSc1nnc(-c2ccco2)n1-c1ccc(Cl)cc1)Nc1ccc(S(=O)(=O)Nc2nccs2)cc1 was read as DAX1 inh-1 inactive, ssDAF12 agonist inactive, hcDAF-12 act inactive and hgDAF12 agonist inactive.
`C[C@@H]1CCN(C2CC2)S(=O)(=O)c2ccc(N3CCC[C@@H]3C)cc2O1` gave DAX1 inh-1 inactive, ssDAF12 agonist inactive, hcDAF-12 act inactive and hgDAF12 agonist inactive.
`Cc1ccc(NC(=O)CSc2n[nH]c(C)c2[N+](=O)[O-])cc1` gave DAX1 inh-1 inactive, DAX1 inh-2 inactive, ssDAF12 agonist inactive, hcDAF-12 act inactive, Wee1 stabilizer inactive and hgDAF12 agonist inactive.
Screening CC(=O)Nc1sc(C)c(C)c1C(=O)OCC(=O)Nc1ccccc1C(F)(F)F returned DAX1 inh-1 inactive, DAX1 inh-2 inactive, ssDAF12 agonist inactive, hcDAF-12 act inactive and hgDAF12 agonist 11.
Screening Cc1nc2sc(-c3ccccc3)cc2c(=O)n1/N=C/N(C)C returned DAX1 inh-1 inactive, DAX1 inh-2 inactive, ssDAF12 agonist 0.9, hcDAF-12 act inactive, Wee1 stabilizer inactive and hgDAF12 agonist 11.
Screening Cc1onc(-c2ccccc2)c1C(=O)N1CCCc2ccccc21 returned DAX1 inh-1 inactive, DAX1 inh-2 inactive, ssDAF12 agonist 1.0, hcDAF-12 act inactive, Wee1 stabilizer inactive and hgDAF12 agonist inactive.
O=C(CN1C(=O)NC2(CCCC2)C1=O)Nc1ccc(OC(F)(F)F)cc1 was read as DAX1 inh-1 inactive, DAX1 inh-2 9.7, ssDAF12 agonist inactive, hcDAF-12 act inactive and hgDAF12 agonist inactive.
Cc1c(C(=O)Nc2cccc([N+](=O)[O-])c2)csc1-c1ccccc1 was read as DAX1 inh-1 inactive, DAX1 inh-2 inactive, ssDAF12 agonist inactive, hcDAF-12 act inactive, Wee1 stabilizer 10 and hgDAF12 agonist inactive.
Screening CCOC(=O)CNC(=S)N(CCCN1CCCCC1)Cc1cccs1 returned DAX1 inh-1 inactive, DAX1 inh-2 inactive, ssDAF12 agonist inactive, hcDAF-12 act inactive, Wee1 stabilizer 9.8 and hgDAF12 agonist inactive.
For O=Cc1cn(-c2ccccc2)nc1-c1ccc2c(c1)OCCO2 the results were DAX1 inh-1 inactive, DAX1 inh-2 inactive, ssDAF12 agonist inactive, hcDAF-12 act inactive, Wee1 stabilizer 9.2 and hgDAF12 agonist inactive.
Screening Nn1cnc2c(ncn2C2OC(CO)C(O)C2O)c1=O (centres undefined) returned DAX1 inh-1 inactive, ssDAF12 agonist inactive, hcDAF-12 act inactive and hgDAF12 agonist inactive.
`COc1ccc(Nc2nccc3c2nnn3C)cc1` gave DAX1 inh-1 4.2, DAX1 inh-2 inactive, ssDAF12 agonist inactive, hcDAF-12 act inactive, Wee1 stabilizer inactive and hgDAF12 agonist inactive.
O=c1c2ccc(F)cc2nc2sc(Nc3ccc4c(c3)CCC4)nn12 was read as ssDAF12 agonist inactive, hcDAF-12 act inactive and hgDAF12 agonist 10.6.
For Cc1ccccc1-c1cc(C(=O)NCc2ccc3c(c2)OCO3)n(CC2CC(c3cccnc3)=NO2)n1 (centres undefined) the results were DAX1 inh-1 inactive, DAX1 inh-2 inactive, ssDAF12 agonist inactive, hcDAF-12 act inactive and hgDAF12 agonist inactive.
C/C(C=NNC(=O)c1cc(-c2ccc(C)c(C)c2)n[nH]1)=C/c1ccco1 was read as DAX1 inh-1 inactive, ssDAF12 agonist inactive, hcDAF-12 act inactive and hgDAF12 agonist inactive.
CC1CCN(CC(=O)NC2CCCCC2)CC1 was read as DAX1 inh-1 inactive, DAX1 inh-2 4.3, ssDAF12 agonist inactive, hcDAF-12 act inactive and hgDAF12 agonist inactive.
`Cc1[nH]n(-c2ccccc2)c(=O)c1C=NCC1CCCO1` (centres undefined) gave DAX1 inh-1 inactive, DAX1 inh-2 inactive, ssDAF12 agonist 1.0, hcDAF-12 act inactive, Wee1 stabilizer inactive and hgDAF12 agonist inactive.
Screening O=C(COc1ccc(Br)cc1)NCc1cn2ccccc2n1 returned DAX1 inh-1 inactive, DAX1 inh-2 inactive, ssDAF12 agonist inactive, hcDAF-12 act inactive, Wee1 stabilizer inactive and hgDAF12 agonist inactive.
